# Assay results reported in PubChem BioAssay.
# Active and inactive are the calls of the source. Unless noted, how the calls were made is not given here.
# System: not listed separately
# Assay: antimalarial activity against Dd2 strain (AID 2302;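 active means growth inhibition above 50% at the single 2 µM test dose, taken to imply half-maximal potency below 2 µM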;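 further: 0% = DMSO untreated growth and 100% = chloroquine plus artemisinin killed control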)
# Conditions: P. falciparum Dd2 in RBCs, LDH growth readout, 72 h; at 2 µM; stronger effect = higher value
row,SMILES,growth inhibition
1,CN(C)c1cc2c(Nc3ccc4nc(Cc5ccccc5)[nH]c4c3)ncnc2cn1,29% (inactive)
2,Nc1ncnc2occ(-c3ccc(NC(=O)Nc4cc(C(F)(F)F)ccc4F)cc3)c12,99% (active)
3,Cc1ccc(O)cc1Nc1ccnc2cc(-c3ccccn3)ccc12,98% (active)

# System: not listed separately
# Assay: human hepatoma cell viability loss – ATP luminescence, cytotoxicity control for P. falciparum antimalarial project, primary screen (AID 2303;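 active means inhibition above 50%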;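 further: 0% = DMSO wells and 100% = digitonin-killed cells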)
# Conditions: HepG2 viability, 24-48 h, at 10 µM, stronger effect = higher value
row,SMILES,inhibition
1,CN(C)c1cc2c(Nc3ccc4nc(Cc5ccccc5)[nH]c4c3)ncnc2cn1,11% (inactive)
2,Nc1ncnc2occ(-c3ccc(NC(=O)Nc4cc(C(F)(F)F)ccc4F)cc3)c12,57% (active)
3,Cc1ccc(O)cc1Nc1ccnc2cc(-c3ccccn3)ccc12,6% (inactive)

# Molecular target: L-lactate dehydrogenase (Plasmodium falciparum (isolate CDC / Honduras)) (UniProt Q27743)
# Sequence (Q27743 whole entry, looked up): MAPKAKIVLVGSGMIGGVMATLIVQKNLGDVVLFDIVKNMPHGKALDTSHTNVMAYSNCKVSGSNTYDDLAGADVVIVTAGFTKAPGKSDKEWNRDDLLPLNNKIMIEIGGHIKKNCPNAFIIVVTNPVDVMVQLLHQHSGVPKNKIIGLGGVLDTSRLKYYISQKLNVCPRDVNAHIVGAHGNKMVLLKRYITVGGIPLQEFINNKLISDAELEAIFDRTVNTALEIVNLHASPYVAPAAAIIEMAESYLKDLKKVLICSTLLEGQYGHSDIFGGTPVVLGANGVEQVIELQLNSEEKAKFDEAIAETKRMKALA
# Assay: PfLDH activity inhibition – cell lysate, 3D7 strain, counter-screen for P. falciparum growth inhibition project (AID 2304);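 further: 0% = vehicle and 100% = reference inhibitor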
# Conditions: P. falciparum 3D7 crude extract, LDH APAD/NBT absorbance; at 2 µM; stronger effect = higher value
row,SMILES,inhibition
1,CN(C)c1cc2c(Nc3ccc4nc(Cc5ccccc5)[nH]c4c3)ncnc2cn1,0% (inactive)
2,Nc1ncnc2occ(-c3ccc(NC(=O)Nc4cc(C(F)(F)F)ccc4F)cc3)c12,-1% (inactive)
3,Cc1ccc(O)cc1Nc1ccnc2cc(-c3ccccn3)ccc12,-2% (inactive)

# System: not listed separately
# Assay: inhibition of 3D7 malaria parasite growth – strain 3D7 (AID 2306);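 further: 0% = DMSO wells and 100% = chloroquine plus artemisinin control wells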
# Conditions: P. falciparum 3D7 erythrocytic growth, LDH absorbance, 72 h; at 2 µM; stronger effect = higher value
row,SMILES,growth inhibition
1,CN(C)c1cc2c(Nc3ccc4nc(Cc5ccccc5)[nH]c4c3)ncnc2cn1,85% (active)
2,Nc1ncnc2occ(-c3ccc(NC(=O)Nc4cc(C(F)(F)F)ccc4F)cc3)c12,99% (active)
3,Cc1ccc(O)cc1Nc1ccnc2cc(-c3ccccn3)ccc12,97% (active)

# System: not listed separately
# Assay: P. berghei load reduction in hepatocytes – cell-based, HepG2, luciferase luminescence, HepG2 viability, primary screen (AID 624349; in the data active means parasite load remaining mostly below about 12%, no sharp cut-off; inactive means mostly above about 10%;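 further: 100% = mean of DMSO negative control wells on the same plate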)
# Conditions: P. berghei liver stage in HepG2, luciferase luminescence, concentration not given here; parasite load remaining: stronger effect = lower value; viability: measured here: HepG2 viability without parasites
SMILES,viability [%],parasite load remaining
CN1C(=O)C(c2c[nH]c3ccccc23)=C(c2c[nH]c3ccccc23)C1=O,125,34.8% (inactive)
COc1cc2ncn(-c3cc(OCc4ccccc4S(C)(=O)=O)c(C#N)s3)c2cc1OC,80.2,28.4% (inactive)
COc1ccc(COc2ccc(Cc3cnc(N)nc3N)cc2OC)cc1,98.2,13.9% (inactive)
Nc1nccc(-c2c(-c3ccc(F)cc3)ncn2C2CCNCC2)n1,61.1,50.2% (inactive)
Cn1cc(C2=C(c3cn(CCCSC(=N)N)c4ccccc34)C(=O)NC2=O)c2ccccc21,73.7,30.4% (inactive)
O=C1NC(=O)C(c2c[nH]c3ccccc23)=C1c1c[nH]c2ccccc12,162,50.4% (inactive)
Fc1ccc(-c2nc3n(c2-c2ccncc2)CCS3)cc1,65.6,45.5% (inactive)

# System: not listed separately
# Assay: liver-stage malaria parasite load reduction – cell-based, known kinase inhibitor set, luminescence, hepatoma host viability (AID 624392);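 further: infected cells incubated roughly two days before readout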
# Conditions: Plasmodium liver stage in hepatoma cells, luciferase luminescence, concentration not given here; liver cell % of control: measured here: host liver cell viability; parasite % of control: stronger effect = lower value
SMILES,parasite % of control,liver cell % of control [%]
CCn1c(-c2nonc2N)nc2c(C#CC(C)(C)O)nc(OC[C@@H](N)c3ccccc3)cc21,48.7% (inactive),87.1
COc1ccc(-c2cc3c(N)ncnc3o2)cc1,203% (inactive),106
COc1cc(/C=N/Nc2ncnc3[nH]ncc23)ccc1O,96.9% (inactive),81.7
CN(C)c1cc2c(Nc3ccc4nc(Cc5ccccc5)[nH]c4c3)ncnc2cn1,105% (inactive),154
FC(F)(F)c1ccc(-c2nn3ncccc3c2-c2ccnc(Nc3ccc4c(c3)OCCO4)n2)cc1,77.8% (inactive),105
NS(=O)(=O)c1ccc(N=Nc2c(O)[nH]c3ccc(C(=O)NCCCn4ccnc4)cc23)cc1,116% (inactive),94
CN1C(=O)C(c2c[nH]c3ccccc23)=C(c2c[nH]c3ccccc23)C1=O,30.7% (inactive),87.4
CN(c1ccc(NC(=O)Nc2ccc(OC(F)(F)F)cc2)cc1)c1ccnc(Nc2cccc(S(N)(=O)=O)c2)n1,13.1% (inactive),58.3
Cn1cc(C2=C(c3c4n(c5ccccc35)CCC(CN)C4)C(=O)NC2=O)c2ccccc21 (configuration not stated),50.7% (inactive),84.3
CCn1c(-c2nonc2N)nc2cnc(Oc3cccc(NC(=O)c4ccc(OCCN5CCOCC5)cc4)c3)cc21,42.7% (inactive),80.1
COc1cccc(-n2ncc3c(N/N=C/c4ccc(F)cc4)ncnc32)c1,96.2% (inactive),104
COc1cc2ncn(-c3cc(OCc4ccccc4S(C)(=O)=O)c(C#N)s3)c2cc1OC,80.2% (inactive),84.7
COc1ccc(COc2ccc(Cc3cnc(N)nc3N)cc2OC)cc1,45.5% (inactive),99.1
CN(C)c1cc2c(Nc3ccc4c(cnn4Cc4ccccc4)c3)ncnc2cn1,78.7% (inactive),130
CN1CCC(n2cnc(-c3ccc(F)cc3)c2-c2ccnc(Nc3ccccc3)n2)CC1,74.5% (inactive),67.1
N#Cc1c(NC(=O)c2ccccc2F)sc2c1CCCC2,60.7% (inactive),160
CC(=O)Nc1cccc(C#Cc2cncnc2Nc2ccc(OCc3cccc(F)c3)c(Cl)c2)c1,108% (inactive),111
CCOc1ccc2c(-c3ccnc(Nc4cc(OC)cc(C(F)(F)F)c4)n3)cnn2n1,254% (inactive),65.9
